From paper PMC4336329 (PLoS ONE, 2015)
The whole screen tested about 310,000 compounds, of which about 2,200 (0.71%) showed an effect of 50% or more. Effects have a minus sign here. This is one part of a sample in which strong results are shown more often than they occur.

What follows are compounds tested against human ether-à-go-go-related gene (hERG) potassium channel (human, UniProt Q12809) (assay: primary screen, population patch clamp on CHO cells stably expressing hERG; higher = less effect of the substance).
Sequence of human ether-à-go-go-related gene (hERG) potassium channel (Q12809 whole entry, looked up): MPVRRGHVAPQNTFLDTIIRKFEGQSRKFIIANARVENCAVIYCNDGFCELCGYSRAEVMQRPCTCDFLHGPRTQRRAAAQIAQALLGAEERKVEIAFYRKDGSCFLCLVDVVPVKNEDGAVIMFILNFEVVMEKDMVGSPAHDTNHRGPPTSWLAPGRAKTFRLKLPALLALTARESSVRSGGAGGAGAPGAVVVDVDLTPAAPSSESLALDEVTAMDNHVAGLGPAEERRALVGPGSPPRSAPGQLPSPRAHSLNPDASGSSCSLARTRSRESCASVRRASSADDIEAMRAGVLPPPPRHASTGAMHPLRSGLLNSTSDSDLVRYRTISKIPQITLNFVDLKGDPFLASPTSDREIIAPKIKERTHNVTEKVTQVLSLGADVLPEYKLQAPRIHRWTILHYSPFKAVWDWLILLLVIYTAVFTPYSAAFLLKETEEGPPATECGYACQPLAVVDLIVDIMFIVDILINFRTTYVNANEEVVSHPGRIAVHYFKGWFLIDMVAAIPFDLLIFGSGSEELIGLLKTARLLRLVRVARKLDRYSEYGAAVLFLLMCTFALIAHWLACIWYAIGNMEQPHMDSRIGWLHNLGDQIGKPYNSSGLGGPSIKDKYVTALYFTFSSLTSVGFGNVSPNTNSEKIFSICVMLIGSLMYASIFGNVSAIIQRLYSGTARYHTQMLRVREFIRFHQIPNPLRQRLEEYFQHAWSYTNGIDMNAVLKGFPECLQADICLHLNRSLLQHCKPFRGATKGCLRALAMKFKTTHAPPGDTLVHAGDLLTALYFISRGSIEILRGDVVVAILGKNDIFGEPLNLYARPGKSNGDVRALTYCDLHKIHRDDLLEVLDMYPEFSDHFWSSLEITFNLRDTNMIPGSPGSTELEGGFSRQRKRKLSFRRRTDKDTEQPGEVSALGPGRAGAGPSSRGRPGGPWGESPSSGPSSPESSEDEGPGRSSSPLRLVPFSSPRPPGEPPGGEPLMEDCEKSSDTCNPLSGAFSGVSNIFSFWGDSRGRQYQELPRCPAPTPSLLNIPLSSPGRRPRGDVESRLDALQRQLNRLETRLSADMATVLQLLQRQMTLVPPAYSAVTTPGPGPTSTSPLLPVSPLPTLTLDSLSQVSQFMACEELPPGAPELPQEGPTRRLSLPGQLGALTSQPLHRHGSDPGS

| SMILES | hERG current change (%, negative = inhibition) at 1uM [%] |
| --- | --- |
| O=C1NC2CCc3nc4ccccc4c(=O)n3C2=Nc2ccccc21 (centres unmarked) | -6.24 |
| CSc1ccc(/C=N/NC(=O)CN2CCN(Cc3ccc(Cl)cc3)CC2)cc1 | 2.29 |
| CCOC(=O)N1CCN(C(=O)Cn2cc3c(n2)CCCC3)CC1 | -51.2 |
| Cc1cc(NCc2ccco2)nc(N2CCC(C(=O)NC3CCCCC3)CC2)n1 | -63.6 |
| O=C(Nc1nc(-c2ccc3c(c2)OCCO3)cs1)C1CCCC1 | 8.23 |
| O=C(COC(=O)c1nc(Cl)ccc1Cl)Nc1ncc(Cl)cc1Cl | 14.4 |
| O=C(OCC(=O)N1CCCC1)c1ccc(S(=O)(=O)Nc2ccccc2)cc1 | -0.807 |
| CCn1c(/C(C#N)=N/O)nc2ccccc21 | 6.1 |
| COc1ccccc1C(=O)Nn1c(C2CCC2)nc2ccccc2c1=O | 4.52 |
| COc1ccc(S(=O)(=O)NCC(c2cccnc2)N2CCN(Cc3ccccc3)CC2)cc1C (centres unmarked) | -65.5 |
| Br.CCCCCCCCCn1c2c(c(=N)c3c1CCC3)CCC2 | -65.5 |
| CCC(=O)Nc1ccc(N2CCN(CC)CC2)c(Cl)c1 | 8.56 |
| COCCn1nnnc1C(c1ccc(OC)cc1OC)N1CCN(c2ccccc2)CC1 (centres unmarked) | -54.1 |
| CCOC(=O)N1CCC(NC(=O)C2CCCN(Cc3nc(-c4cccc(Cl)c4)oc3C)C2)CC1 (centres unmarked) | -50.4 |
| CCOC(=O)c1cc2cc(OCc3ccccc3)ccc2nc1C | 8.83 |
| COC(=O)C(CC(C)C)NC(=O)c1ccc([N+](=O)[O-])cc1 (centres unmarked) | 0.193 |
| C/C(=N/OCO/N=C(\C)c1ccc(F)cc1F)c1ccc(F)cc1F | 21.9 |
| c1cnc2ccc(C(c3nnnn3C3CCCC3)N3CCN4CCCC4C3)cc2c1 (centres unmarked) | -19.5 |
| CCOC(=O)c1[nH]c2ccc(F)cc2c1NC(=O)CN1CCc2cc(OC)c(OC)cc2C1 | 11.2 |

| SMILES | hERG current change (%, negative = inhibition) at 1uM [%] |
| --- | --- |
| CN(C)CCCN(C(=O)c1ccc(Br)s1)c1nc2cc3c(cc2s1)OCO3.Cl | 4.06 |
| CN1CCN(c2nc(Nc3ccc(F)cc3)nc(Nc3ccc(F)cc3)n2)CC1 | -0.878 |
| COc1ccc(N(C(=O)Cn2nnc3ccccc32)C(C(=O)NC(C)(C)C)c2ccc(OC)c(O)c2)cc1 (centres unmarked) | 14.6 |
| CCN1/C(=C/C=C/C=C/C=C/c2sc3ccccc3[n+]2CC)Sc2ccccc21.[I-] | 7.57 |
| COc1ccc2nc(C)cc(Nc3ccc(N4CCOCC4)cc3)c2c1.Cl | -25.1 |
| COCCCNC(=O)CCc1nc2cccnc2n1Cc1ccccc1 | -11.9 |
| Brc1ccc2c(c1)C(OC1CN3CCC1CC3)c1ccccc1CS2.O=C(O)/C=C\C(=O)O (centres unmarked) | -27.6 |
| COc1ccc(C2CC(=O)n3c(nc4ccccc43)S2)cc1OC (centres unmarked) | 12.9 |
| CN(Cc1ccccc1)C(=O)CN1C(=O)NC(C)(c2ccc(Cl)cc2)C1=O (centres unmarked) | 12.8 |
| O=C(c1ccccc1)N1CCN(C(=O)c2ccc([N+](=O)[O-])cc2)CC1 | -4.32 |
| CN1CCN(C(=O)/C(=C/c2cccc([N+](=O)[O-])c2)NC(=O)c2ccccc2)CC1 | -46.5 |
| CCOC(=O)N1CCN(C(=O)C2CCCN(Cc3nc(-c4ccc(Cl)cc4)oc3C)C2)CC1 (centres unmarked) | -57.7 |
| O=C(CN1CCN(Cc2ccc3c(c2)OCO3)CC1)Nc1ccc(N2CCOCC2)cc1 | 8.8 |
| Cn1c(SCC(=O)Nc2ccc(F)cc2)nnc1-c1cccnc1 | -2.78 |
| CCc1ccc(-c2nc(CN3CCCC(C(=O)NCCc4ccc(OC)c(OC)c4)C3)c(C)o2)cc1 (centres unmarked) | -3.23 |
| Cc1ccccc1CC1CCN(CCCNC(=O)Nc2ccccc2)CC1 | -34.1 |
| S=C(NCCc1ccccn1)Nc1ccccc1Cl | 17 |
| CCOc1cc(/C=N\NC(=O)C2C(=O)NCC2c2ccccc2)ccc1OC (centres unmarked) | 10 |
| Cc1ccc(C)c(NC(=O)C2CC(O)CN2C(=O)OCc2ccccc2)c1 (centres unmarked) | 2.34 |

| SMILES | hERG current change (%, negative = inhibition) at 1uM [%] |
| --- | --- |
| CCOC(=O)C1(CCOc2ccccc2)CCN(Cc2ccc(C(=O)OC)cc2)CC1 | -15.5 |
| COCCCn1c(=S)[nH]c2c(sc3ccccc32)c1=O | 14.1 |
| N#C/C(=C/c1ccc(N2CCCCCC2)o1)c1ccc(F)cc1 | 16.2 |
| CCOC(=O)C1CCN(C2CC(=O)N(c3ccc(OCC)cc3)C2=O)CC1 (centres unmarked) | 2.22 |
| COc1ccc(NC(=O)C/C(C)=N/NC(=O)C(=O)NC2CCCCC2)c(OC)c1 | -3.65 |
| Br.O=C(CN1C2=NCCCN2c2ccccc21)c1ccc([N+](=O)[O-])cc1 | -54 |
| Cc1ccc(SCC(=O)Nc2ccc(N3CCN(C)CC3)c(F)c2)c(C)c1 | -47.8 |
| Cc1ccc(-n2ncc3c2CC(C)(C)CC3NC(=O)c2cc[n+]([O-])cc2)cc1 (centres unmarked) | -62.7 |
| CCOC(=O)c1[nH]c(C)c(C(=O)N2CCN(c3ccccc3)CC2)c1C | -3.94 |
| Cc1ccc(C(OCC(O)CN2CCCCC2CO)c2ccccc2)cc1 (centres unmarked) | -39.7 |
| COc1ccccc1N1CCN(CCCC(=O)c2ccc(F)cc2)CC1 | -43.2 |
| Cc1nc2sccn2c(=O)c1S(=O)(=O)Nc1ccc(N2CCN(C)CC2)cc1 | 21.4 |
| COc1ccc(C2C(C(=O)Nc3ccccc3OC)=C(C)Nc3nnnn32)c(OC)c1 (centres unmarked) | 7.88 |
| O=C(Nc1cccc(NC(=O)c2ccc(Cl)cc2)n1)c1ccc(Cl)cc1 | 14.3 |
| O=c1cc(CN2CCN(C/C=C/c3ccccc3)CC2)c2cc(O)c(-c3ccccc3)cc2o1 | 12.8 |
| COc1ccc(-c2[nH]ncc2CN2CCCC(C(=O)c3ccc(OC)cc3OC)C2)cc1 (centres unmarked) | -47.3 |
| CCn1c(SCC(=O)Nc2ccc(C)cc2)nc2nc3c(cc2c1=O)COC(C)(C)C3 | -76.5 |
| COc1cc(CN2CCC(n3nccc3NC(=O)CCCc3ccccc3)CC2)ccc1F | 9.25 |
